Assay results as given in PubChem BioAssay (NCATS).
Inconclusive results are not listed. Calls of active or inactive are those of the source. The call rests on the fitted dose curve; in most records, active means well fitted curve in the direction sought with a large enough effect; inconclusive means small, poorly fitted or top-dose-only effect, or another doubt; inactive means no such curve, though single readings can be large; an effect the other way counts as inactive or inconclusive. Numbered stars: 1 amine (or outer) side, 2 acyl side, 3 side chain; on linkers, the order of the positions; unused ones are H or OH. Bridge positions count the residues as written; N and C are the ends. Square brackets hold non-standard residues; d marks the D form. Peptide text beside a SMILES is read from it. * marks the point of attachment. ξ: configuration not given here. ΔAla(Z-3-ureido) = NC(=O)N/C=C(\N)C(=O)O; X3 = NC1=NCCC(C(N[*:1])C(=O)[*:2])N1; ξβ3hOrn = NCCCC(N)CC(=O)*; Dap = NC[CH](N)C(=O)O

Biological target: Luciferin 4-monooxygenase (Photinus pyralis) (UniProt P08659)
Sequence (P08659 whole entry, looked up): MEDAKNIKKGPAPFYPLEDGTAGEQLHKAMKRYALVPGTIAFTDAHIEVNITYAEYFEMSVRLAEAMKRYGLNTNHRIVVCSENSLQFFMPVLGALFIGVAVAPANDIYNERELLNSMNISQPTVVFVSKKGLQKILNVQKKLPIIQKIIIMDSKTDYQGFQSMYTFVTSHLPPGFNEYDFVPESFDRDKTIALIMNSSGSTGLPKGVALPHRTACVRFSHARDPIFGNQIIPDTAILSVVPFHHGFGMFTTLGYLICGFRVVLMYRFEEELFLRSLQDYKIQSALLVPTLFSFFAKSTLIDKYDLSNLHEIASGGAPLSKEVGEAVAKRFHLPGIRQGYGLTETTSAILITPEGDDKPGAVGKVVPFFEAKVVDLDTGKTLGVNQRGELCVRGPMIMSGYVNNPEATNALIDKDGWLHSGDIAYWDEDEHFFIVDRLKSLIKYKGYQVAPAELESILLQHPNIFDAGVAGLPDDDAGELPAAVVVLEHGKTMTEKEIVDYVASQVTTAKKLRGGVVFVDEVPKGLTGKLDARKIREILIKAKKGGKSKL
Assay: Biochemical firefly luciferase enzyme assay for NPC (AID 624030);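 further: purified P. pyralis luciferase at 10 nM with luciferin and ATP substrate; 0% = DMSO and -100% = full luciferase inhibition by PTC124 control; nearly all actives have a fitted effect of over 70% in size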
Settings: purified P. pyralis luciferase, luminescence, 5 min; series mostly up to 58.6 µM; activity change, negative = inhibition: at the top concentration
In short: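 Counter-screen for direct inhibition of the luciferase enzyme by approved-drug library compounds, run at 10 nM enzyme in 50 mM Tris acetate (final). Luminescence was read within 5 min of enzyme-buffer addition and normalized to PTC124 versus DMSO (0%).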

Structure (SMILES) | activity change, negative = inhibition
CCC(N)CCc1c[nH]c2ccccc12 (centres undefined) | 2.21% [at 123 µM] (inactive)
CN[C@H](C)Cc1ccccc1 | 2.93% [at 123 µM] (inactive)
CC(N)C(=O)c1ccccc1 (centres undefined) | -14.4% [at 123 µM] (inactive)
COC1=CC=C2[C@H]3Cc4ccc(OC)c5c4[C@@]2(CCN3C)C1O5 (some centres undefined) | 0.851% [at 123 µM] (inactive)
CCC(=O)O[C@@](Cc1ccccc1)(c1ccccc1)[C@H](C)CN(C)C | 5.92% [at 123 µM] (inactive)
COc1ccc2c3c1OC1C(O)C=CC4[C@@H](C2)N(C)CC[C@]314 (some centres undefined) | -3.07% [at 123 µM] (inactive)
ClC[C@H]1CO1 (tested in a mixture with another compound) | -0.162% (inactive)

System: not listed separately
Assay: S16 Schwann cell PMP22 intronic element firefly luciferase assay (AID 624032); further: nearly all actives have a fitted effect of over 30% in size; further: potency means the concentration at half of the fitted maximal effect;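 on activity change, negative = inhibition: plate controls were DMSO for no effect and PTC124 positive control mean for full effect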
Settings: S16 rat Schwann cells, PMP22 element FLuc, 24 h; series mostly up to 57.5 µM; activity change, negative = inhibition: at the top concentration
In short: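 Rat S16 Schwann cells stably carrying a PMP22 intronic element-driven Fluc reporter were seeded overnight, then exposed to compounds for 24 h at 37 °C. Luminescence was normalized to PTC124 (positive control) and DMSO (0% activity).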

Structure (SMILES) | Potency | activity change, negative = inhibition
CNC[C@H](O)c1ccc(OC(=O)C(C)(C)C)c(OC(=O)C(C)(C)C)c1 | 0.0098 µM (active) | 
NCCCC(N)CC(=O)NCC1NC(=O)C(CO)NC(=O)C(N)CNC(=O)C(C2CCN=C(N)N2)NC(=O)/C(=C/NC(N)=O)NC1=O (stereo not drawn) (H-[Dap]S[Dap](ξβ3hOrn)[ΔAla(Z-3-ureido)][X3]; lactam 1-C; configuration not given here) |  | 42.8% (inactive)
NC(=O)Oc1ccc(Cc2ccccc2)cc1 |  | 39.3% (inactive)
CC(=O)NC1[C@H]([C@H](O)[C@H](O)CO)OC(C(=O)O)=C[C@H]1N=C(N)N (some centres undefined) |  | 5.91% (inactive)
Cc1ncc(C[n+]2csc(CCOP(=O)(O)O)c2C)c(N)n1 | 7.21 µM (active) | 
CC1OC(OC2C(O)CC(OC3C(O)CC(OC4CCC5(C)C(CCC6C5CCC5(C)C(C7=CC(=O)OC7)CCC65O)C4)OC3C)OC2C)CC(O)C1O (centres undefined) | 10.2 µM (active) | 
Cc1cn([C@H]2C[C@H](O)[C@@H](CO)O2)c(=O)[nH]c1=O |  | 15.8% (inactive)
NC(C(=O)O)[C@@H]1CC(Cl)=NO1 (some centres undefined) | 2.56 µM (active) | 
C[n+]1c2cc(N)ccc2cc2ccc(N)cc21 | 1.81 µM (active) | 
C[C@]12C=CC(=O)N[C@@H]1CC[C@@H]1C2CC[C@]2(C)C(C(=O)Nc3cc(C(F)(F)F)ccc3C(F)(F)F)CC[C@@H]12 (some centres undefined) | 16.1 µM (active) | 
CCCCCCCCCCCCCCCCCC[N+](C)(C)CCC[Si](OC)(OC)OC | 0.572 µM (active) | 
COc1cc(-c2ccc(-[n+]3nc(-c4ccccc4)nn3-c3ccc([N+](=O)[O-])cc3)c(OC)c2)ccc1-[n+]1nc(-c2ccccc2)nn1-c1ccc([N+](=O)[O-])cc1 | 14.4 µM (active) | 
